The structures appear in SMILES notation. Where “and” joins values, the source holds several entries; their conditions need not be identical. Identical values can stand only once. Inconclusive results are not listed. Calls of active or inactive are those of the source. Calls follow the shape of the full dose curve.
Potency is read from the fitted curve at half-maximal effect.

This test in a line: Primary qHTS to identify inhibitors of SARS-CoV-2 cell entry (AID 1645846). Also: nearly all actives have a fitted effect of over 45% in size. Conditions: SARS-CoV-2 pseudovirus cell entry assay, luminescence; activity change, negative = inhibition: at 57.1 µM (top of the series) unless noted. The procedure, abridged: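 HEK293 cells stably expressing human ACE2, pre-treated 1 h with compound, then infected with MLV particles pseudotyped with Wuhan-Hu-1 spike (C-terminal 19-aa truncation). Luciferase luminescence after 48 h at 37 °C, normalised to spike PP and bald PP.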
For orientation: In qHTS, concentration-response curves come from the screen itself.
Turning to `COc1ccc([C@@H](O)[C@@H](C)Oc2ccc([C@H]3O[C@H](c4ccc(O[C@H](C)[C@H](O)c5ccc(OC)c(OC)c5)c(OC)c4)[C@H](C)[C@H]3C)cc2OC)cc1OC`, the activity change, negative = inhibition was -95.6%.
`CN(C)C/C=C/C(=O)Nc1ccc(C(=O)Nc2cccc(Nc3ncc(Cl)c(-c4c[nH]c5ccccc45)n3)c2)cc1`: the Potency was 1 µM (active).
Still for that read-out and setting: for `CC1=C(CO)C(=O)O[C@@H]([C@@H](C)[C@H]2CC[C@H]3[C@@H]4C[C@H]5O[C@]56[C@@H](O)C=CC(=O)[C@]6(C)[C@H]4CC[C@]23C)C1` the value was 1.26 µM (active); for `C[C@@H]1COCCN1c1cc(C2(S(C)(=N)=O)CC2)nc(-c2ccnc3[nH]ccc23)n1` (stereo not given in full), 10 µM (active).
`COc1ccc(/C=C\c2cc(OC)c(OC)c(OC)c2)cc1O`: the activity change, negative = inhibition is -68.5%.
For the compound `O=C(O)CNC(=O)c1ncc(-c2cccc(Cl)c2)cc1O`, the Potency entry was “inactive”.
As to `Cc1ccc(-c2ccc3ncc4c(c3n2)n(C2CCN(C(=O)[C@H](C)O)CC2)c(=O)n4C)cn1`, the activity change, negative = inhibition was -95.8%.
On to `Cc1c(CN2CCC(Nc3ncnc4sc(CC(F)(F)F)cc34)CC2)ccc2c1cc(C#N)n2Cc1cn[nH]c1`, for which the Potency was 8.91 µM (active).
Take `CNC(=O)Cn1cc(-c2ccc3c(c2)C(F)CC32NC(=O)N(CC(=O)N(Cc3ccc(F)cc3)[C@@H](C)C(F)(F)F)C2=O)cn1` (stereo not given in full): the activity change, negative = inhibition was -19.9% and -7.29%.
Regarding `CCOC(=O)CCNc1cc(N2CCc3ccccc3CC2)nc(-c2ccccn2)n1`, the activity change, negative = inhibition was -97.3%.
On the same count and under the same terms, for `COc1cc(OC)c(/C=C/S(=O)(=O)Cc2ccc(OC)c(NCC(=O)O)c2)c(OC)c1` the value was -75.7%; for `C=CC(=O)Nc1cccc(C)c1Nc1ncc2cc(-c3c(Cl)c(OC)cc(OC)c3Cl)ccc2n1`, -95%.
As to `COc1cc2c(Oc3ccc4[nH]c(C)cc4c3F)ccnc2cc1OCC1(N)CC1`, the Potency was 11.2 µM (active).
On the same count and under the same terms, the figure for `Cc1cc(CC(C)CC(C)(C)C)n(O)c(=O)c1` (stereo not given) is 20 µM (active); for `CC(C)N(CCCNC(=O)Nc1ccc(C(C)(C)C)cc1)C[C@H]1O[C@@H](n2cc(Br)c3c(N)ncnc32)[C@H](O)[C@@H]1O` it is 35.5 µM (active).
With `CNC(=O)Cn1cc(-c2ccc3c(c2)C(F)CC32NC(=O)N(CC(=O)N(Cc3ccc(F)cc3)C(C)C(F)(F)F)C2=O)cn1` (stereo not given), the activity change, negative = inhibition is -52.5%.
`Cc1ccc(S(=O)(=O)Nc2cc(-c3ccc(C#N)s3)ccc2C)cc1`: the activity change, negative = inhibition is -92%.
As to `CCC[C@H](N[C@H]1CCc2cc(F)cc(F)c2C1)C(=O)Nc1cn(C(C)(C)CNCC(C)(C)C)cn1`, the Potency was 31.6 µM (active).
For `COc1cccc(-c2cc(F)ccc2C2Cc3nc(N)nc(C)c3C(=O)N2)n1` (stereo not given), the activity change, negative = inhibition was -91.7%.
In the case of `C=CC(=O)N1CC/C(=C\c2ccc(F)c([N+](=O)[O-])c2)C(=O)/C(=C/c2ccc(F)c([N+](=O)[O-])c2)C1`, the Potency is 0.891 µM (active).
As to `Cc1ccc(S(=O)(=O)Nc2cc(C(F)(F)F)ccc2C(=O)Nc2nc(-c3ccccc3)cs2)cc1`, the Potency was 8.91 µM (active).
`CC[C@H](C)[C@@H]([C@@H](CC(=O)N1CCC[C@H]1[C@H](OC)[C@@H](C)C(=O)N[C@@H](Cc1ccccc1)c1nccs1)OC)N(C)C(=O)[C@@H](NC(=O)[C@H](C(C)C)N(C)C)C(C)C`: the activity change, negative = inhibition was -79.3%.
Same read-out and setting: for `Cc1c[nH]c(/C=C2\C(=O)Nc3ccccc32)c1CCC(=O)O` the value was -20.8%.
Regarding `Cc1cc(O)cc2c1[C@]1(C)CC[C@H]3C(C)(C)CCC[C@]3(C)[C@H]1C2`, the outcome was “inactive [at 5.25 µM]”.
Consider `Cc1[nH]c2ccccc2c1CCNCc1ccc(/C=C/C(=O)NO)cc1`, for which the Potency entry is “inactive”.
Regarding `COc1cc(C(=O)NC2CCN(C)CC2)c(F)cc1Nc1ncc2c(n1)N(C1CCCC1)CC(F)(F)C(=O)N2C`, the activity change, negative = inhibition was -99.3%.
As to `CC(C)Nc1cc(-c2c[nH]c(C(=O)N[C@H](CO)c3cccc(Cl)c3)c2)c(Cl)cn1`, the Potency was 31.6 µM (active).
With `O=C(NC[C@H](O)CN1CCc2ccccc2C1)c1cc(NC2COC2)ncn1`, the activity change, negative = inhibition is -13.5%.
In the case of `Nc1nccn2c(C3CCC(C(=O)O)CC3)nc(-c3cc4cccc(Cl)c4[nH]3)c12` (stereo not given), the activity change, negative = inhibition is -18%.
`Fc1ccc(-c2csc3ncnc(NCc4ccc5c(c4)OCO5)c23)cc1`: the Potency is 10 µM (active).
For the compound `C[C@]12CCC3[C@@H](CC[C@H]4NC(=O)C=C[C@]34C)[C@@H]1CC[C@@H]2C(=O)Nc1cc(C(F)(F)F)ccc1C(F)(F)F` (stereo not given in full), the activity change, negative = inhibition was -7.71%.
As for `NC(=O)c1ccc2nc(-c3ccc(C4(N)CCC4)cc3)c(-c3ccccc3)n2n1`, the Potency is 25.1 µM (active).
Same read-out and setting: for `CC[C@@H](C)Nc1cc(C(=O)NC2CC3CCC(C2)N3c2ccc(C(=O)C3CC3)cn2)c(C)cc1C(N)=O` (stereo not given in full) the value was 1 µM (active).
On to `Cc1ccc(NS(=O)(=O)c2cccc(C#N)c2)c2[nH]cc(C#N)c12`, for which the activity change, negative = inhibition is -10.5%.
On to `FC(F)(F)c1ccc(CNc2ccc(Cc3c[nH]c4ncccc34)cn2)cc1`, for which the Potency is 20 µM (active).
Still for that read-out and setting: the entry for `NS(=O)(=O)Oc1ccc2c3c(c(=O)oc2c1)CCCCC3` is “inactive”.
With `Cc1ccc(NC(=O)NCc2ccc3c(c2)CN(C2CCC(=O)NC2=O)C3=O)cc1Cl` (stereo not given), the activity change, negative = inhibition is -96.8%.
As to `CCN(CC)CCNC(=O)c1c(C)[nH]c(/C=C2/C(=O)Nc3ccc(-c4csc(-c5ccccc5)n4)cc32)c1C`, the Potency was 22.4 µM (active).
Consider `Nc1nc(N)c2nc(-c3cccc(Cl)c3)c(N)nc2n1`, for which the activity change, negative = inhibition amounted to 1.13%.
Take `C=CC(=O)Nc1ccc(F)c(-c2ncnc3[nH]cc(C(=O)OCC)c23)c1`: the Potency entry was “inactive”.

The values are drawn from PubChem BioAssay (NCATS).
